Positions count from the first letter of the chain named.
Key:
Assay in all cases: PBM; 200 nM protein, PBS
Conditions in all cases: dsDNA, one strand shown
SIX6 [1] = molecular target: T1, SIX6 (Homo sapiens, UniProt O95475 114-200, L167I)
T1 sequence: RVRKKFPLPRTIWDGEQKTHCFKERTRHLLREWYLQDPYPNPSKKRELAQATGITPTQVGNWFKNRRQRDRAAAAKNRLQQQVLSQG

SIX6 [2] = molecular target: T2, SIX6 (Homo sapiens, UniProt O95475 114-200, L143V)
T2 sequence: T1 sequence with L30V, I54L

SIX6 [3] = molecular target: T3, SIX6 (Homo sapiens, UniProt O95475 114-200, H141N)
T3 sequence: T1 sequence with H28N, I54L

SIX6 [4] = molecular target: T4, SIX6 (Homo sapiens, UniProt O95475 114-200, T165P)
T4 sequence: T1 sequence with T52P, I54L

SIX6 [5] = molecular target: T5, SIX6 (Homo sapiens, UniProt O95475 114-200, L167M)
T5 sequence: T1 sequence with I54M

SIX6 [6] = molecular target: T6, SIX6 (Homo sapiens, UniProt O95475 114-200, L143M)
T6 sequence: T1 sequence with L30M, I54L

SIX6 [7] = molecular target: T7, SIX6 (Homo sapiens, UniProt O95475 114-200, L143I)
T7 sequence: T1 sequence with L30I, I54L

SIX6 [8] = molecular target: T8, SIX6 (Homo sapiens, UniProt O95475 114-200, T165G)
T8 sequence: T1 sequence with T52G, I54L

SIX6 [9] = molecular target: T9, SIX6 (Homo sapiens, UniProt O95475 114-200, T139Q)
T9 sequence: T1 sequence with T26Q, I54L

SIX6 [10] = molecular target: T10, SIX6 (Homo sapiens, UniProt O95475 114-200, T165A)
T10 sequence: T1 sequence with T52A, I54L

SIX6 [11] = molecular target: T11, SIX6 (Homo sapiens, UniProt O95475 114-200, L167V)
T11 sequence: T1 sequence with I54V

SIX6 [12] = molecular target: T12, SIX6 (Homo sapiens, UniProt O95475 114-200)
T12 sequence: T1 sequence with I54L

SIX6 [13] = molecular target: T13, SIX6 (Homo sapiens, UniProt O95475 114-200, T165I)
T13 sequence: T1 sequence with T52I, I54L

CAGGGCGC
binding signal (SIX6 [1]): 9.09 upbm affinity estimate (log intensity, higher = more binding, comparable within an allelic series)
binding signal (SIX6 [2]): 8.83 upbm affinity estimate (log intensity, higher = more binding, comparable within an allelic series)
binding signal (SIX6 [3]): 9.07 upbm affinity estimate (log intensity, higher = more binding, comparable within an allelic series)
binding signal (SIX6 [4]): 9 upbm affinity estimate (log intensity, higher = more binding, comparable within an allelic series)
binding signal (SIX6 [5]): 8.98 upbm affinity estimate (log intensity, higher = more binding, comparable within an allelic series)
binding signal (SIX6 [6]): 9.04 upbm affinity estimate (log intensity, higher = more binding, comparable within an allelic series)
binding signal (SIX6 [7]): 8.98 upbm affinity estimate (log intensity, higher = more binding, comparable within an allelic series)
binding signal (SIX6 [8]): 9.07 upbm affinity estimate (log intensity, higher = more binding, comparable within an allelic series)
binding signal (SIX6 [9]): 8.97 upbm affinity estimate (log intensity, higher = more binding, comparable within an allelic series)
binding signal (SIX6 [10]): 8.99 upbm affinity estimate (log intensity, higher = more binding, comparable within an allelic series)
binding signal (SIX6 [11]): 9.01 upbm affinity estimate (log intensity, higher = more binding, comparable within an allelic series)
binding signal (SIX6 [12]): 9.01 upbm affinity estimate (log intensity, higher = more binding, comparable within an allelic series)
binding signal (SIX6 [13]): 8.97 upbm affinity estimate (log intensity, higher = more binding, comparable within an allelic series)

CGGCCCAA
binding signal (SIX6 [1]): 9.05 upbm affinity estimate (log intensity, higher = more binding, comparable within an allelic series)
binding signal (SIX6 [2]): 8.91 upbm affinity estimate (log intensity, higher = more binding, comparable within an allelic series)
binding signal (SIX6 [3]): 9.04 upbm affinity estimate (log intensity, higher = more binding, comparable within an allelic series)
binding signal (SIX6 [4]): 8.99 upbm affinity estimate (log intensity, higher = more binding, comparable within an allelic series)
binding signal (SIX6 [5]): 9.02 upbm affinity estimate (log intensity, higher = more binding, comparable within an allelic series)
binding signal (SIX6 [6]): 8.96 upbm affinity estimate (log intensity, higher = more binding, comparable within an allelic series)
binding signal (SIX6 [7]): 8.94 upbm affinity estimate (log intensity, higher = more binding, comparable within an allelic series)
binding signal (SIX6 [8]): 9.03 upbm affinity estimate (log intensity, higher = more binding, comparable within an allelic series)
binding signal (SIX6 [9]): 9.14 upbm affinity estimate (log intensity, higher = more binding, comparable within an allelic series)
binding signal (SIX6 [10]): 8.99 upbm affinity estimate (log intensity, higher = more binding, comparable within an allelic series)
binding signal (SIX6 [11]): 8.99 upbm affinity estimate (log intensity, higher = more binding, comparable within an allelic series)
binding signal (SIX6 [12]): 8.99 upbm affinity estimate (log intensity, higher = more binding, comparable within an allelic series)
binding signal (SIX6 [13]): 9.03 upbm affinity estimate (log intensity, higher = more binding, comparable within an allelic series)

GCCCGGAA
binding signal (SIX6 [1]): 9.01 upbm affinity estimate (log intensity, higher = more binding, comparable within an allelic series)
binding signal (SIX6 [2]): 8.91 upbm affinity estimate (log intensity, higher = more binding, comparable within an allelic series)
binding signal (SIX6 [3]): 8.98 upbm affinity estimate (log intensity, higher = more binding, comparable within an allelic series)
binding signal (SIX6 [4]): 8.9 upbm affinity estimate (log intensity, higher = more binding, comparable within an allelic series)
binding signal (SIX6 [5]): 8.95 upbm affinity estimate (log intensity, higher = more binding, comparable within an allelic series)
binding signal (SIX6 [6]): 9.01 upbm affinity estimate (log intensity, higher = more binding, comparable within an allelic series)
binding signal (SIX6 [7]): 9 upbm affinity estimate (log intensity, higher = more binding, comparable within an allelic series)
binding signal (SIX6 [8]): 9.03 upbm affinity estimate (log intensity, higher = more binding, comparable within an allelic series)
binding signal (SIX6 [9]): 9.07 upbm affinity estimate (log intensity, higher = more binding, comparable within an allelic series)
binding signal (SIX6 [10]): 8.96 upbm affinity estimate (log intensity, higher = more binding, comparable within an allelic series)
binding signal (SIX6 [11]): 8.95 upbm affinity estimate (log intensity, higher = more binding, comparable within an allelic series)
binding signal (SIX6 [12]): 8.97 upbm affinity estimate (log intensity, higher = more binding, comparable within an allelic series)
binding signal (SIX6 [13]): 8.98 upbm affinity estimate (log intensity, higher = more binding, comparable within an allelic series)

ATCGATAC
binding signal (SIX6 [1]): 11.2 upbm affinity estimate (log intensity, higher = more binding, comparable within an allelic series)
binding signal (SIX6 [2]): 10.5 upbm affinity estimate (log intensity, higher = more binding, comparable within an allelic series)
binding signal (SIX6 [3]): 11.2 upbm affinity estimate (log intensity, higher = more binding, comparable within an allelic series)
binding signal (SIX6 [4]): 9.79 upbm affinity estimate (log intensity, higher = more binding, comparable within an allelic series)
binding signal (SIX6 [5]): 10.6 upbm affinity estimate (log intensity, higher = more binding, comparable within an allelic series)
binding signal (SIX6 [6]): 10.9 upbm affinity estimate (log intensity, higher = more binding, comparable within an allelic series)
binding signal (SIX6 [7]): 10.3 upbm affinity estimate (log intensity, higher = more binding, comparable within an allelic series)
binding signal (SIX6 [8]): 11.2 upbm affinity estimate (log intensity, higher = more binding, comparable within an allelic series)
binding signal (SIX6 [9]): 11.3 upbm affinity estimate (log intensity, higher = more binding, comparable within an allelic series)
binding signal (SIX6 [10]): 11.1 upbm affinity estimate (log intensity, higher = more binding, comparable within an allelic series)
binding signal (SIX6 [11]): 11 upbm affinity estimate (log intensity, higher = more binding, comparable within an allelic series)
binding signal (SIX6 [12]): 11 upbm affinity estimate (log intensity, higher = more binding, comparable within an allelic series)
binding signal (SIX6 [13]): 11 upbm affinity estimate (log intensity, higher = more binding, comparable within an allelic series)

GCCTTCGC
binding signal (SIX6 [1]): 8.84 upbm affinity estimate (log intensity, higher = more binding, comparable within an allelic series)
binding signal (SIX6 [2]): 9.04 upbm affinity estimate (log intensity, higher = more binding, comparable within an allelic series)
binding signal (SIX6 [3]): 8.95 upbm affinity estimate (log intensity, higher = more binding, comparable within an allelic series)
binding signal (SIX6 [4]): 9.09 upbm affinity estimate (log intensity, higher = more binding, comparable within an allelic series)
binding signal (SIX6 [5]): 8.82 upbm affinity estimate (log intensity, higher = more binding, comparable within an allelic series)
binding signal (SIX6 [6]): 9.06 upbm affinity estimate (log intensity, higher = more binding, comparable within an allelic series)
binding signal (SIX6 [7]): 8.98 upbm affinity estimate (log intensity, higher = more binding, comparable within an allelic series)
binding signal (SIX6 [8]): 8.83 upbm affinity estimate (log intensity, higher = more binding, comparable within an allelic series)
binding signal (SIX6 [9]): 8.96 upbm affinity estimate (log intensity, higher = more binding, comparable within an allelic series)
binding signal (SIX6 [10]): 8.83 upbm affinity estimate (log intensity, higher = more binding, comparable within an allelic series)
binding signal (SIX6 [11]): 8.91 upbm affinity estimate (log intensity, higher = more binding, comparable within an allelic series)
binding signal (SIX6 [12]): 8.85 upbm affinity estimate (log intensity, higher = more binding, comparable within an allelic series)
binding signal (SIX6 [13]): 8.83 upbm affinity estimate (log intensity, higher = more binding, comparable within an allelic series)

GGATATCC
binding signal (SIX6 [1]): 11 upbm affinity estimate (log intensity, higher = more binding, comparable within an allelic series)
binding signal (SIX6 [2]): 10.2 upbm affinity estimate (log intensity, higher = more binding, comparable within an allelic series)
binding signal (SIX6 [3]): 10.9 upbm affinity estimate (log intensity, higher = more binding, comparable within an allelic series)
binding signal (SIX6 [4]): 9.51 upbm affinity estimate (log intensity, higher = more binding, comparable within an allelic series)
binding signal (SIX6 [5]): 10.6 upbm affinity estimate (log intensity, higher = more binding, comparable within an allelic series)
binding signal (SIX6 [6]): 10.9 upbm affinity estimate (log intensity, higher = more binding, comparable within an allelic series)
binding signal (SIX6 [7]): 10.2 upbm affinity estimate (log intensity, higher = more binding, comparable within an allelic series)
binding signal (SIX6 [8]): 11 upbm affinity estimate (log intensity, higher = more binding, comparable within an allelic series)
binding signal (SIX6 [9]): 11 upbm affinity estimate (log intensity, higher = more binding, comparable within an allelic series)
binding signal (SIX6 [10]): 10.8 upbm affinity estimate (log intensity, higher = more binding, comparable within an allelic series)
binding signal (SIX6 [11]): 10.9 upbm affinity estimate (log intensity, higher = more binding, comparable within an allelic series)
binding signal (SIX6 [12]): 11 upbm affinity estimate (log intensity, higher = more binding, comparable within an allelic series)
binding signal (SIX6 [13]): 10.9 upbm affinity estimate (log intensity, higher = more binding, comparable within an allelic series)

Reference: paper PMC11006913
